Laboratory results from PubChem BioAssay AID1259343 (VanderVen Lab, College of Veterinary Medicine, Cornell …, 2017).
The campaign covered roughly 6,200 compounds. About 2,900 (47%) were called active. So high a share suggests a set chosen from earlier hits. The list shows a part of the results. Values without a mark were called inactive. No stated cut-off is given here; in the data, active means inhibition above about 50%; inactive means the rest.

assay: Mycobacterium tuberculosis growth inhibition, primary screen (AID 1259343); details: inhibition: at 10 µM, active compounds read high; outcome: 10 uM

Row | SMILES | inhibition
1 | C(=Cc1ccccc1)CSc1nnc(-c2c[nH]c3ccccc23)o1 | 19.9%
2 | CN(C)C(=O)c1ccc(-c2cnc3c(c2)CCN3CCCc2ccccc2)cc1 | 33.1%
3 | Oc1ccc(N2CCN(Cc3nc(-c4ccc(C(F)(F)F)cc4)no3)CC2)cc1 | 72.1% (active)
4 | Cc1ccccc1-c1cnnc(NCCCn2ccc3ccccc32)n1 | 32.6%
5 | CC1CCc2nc(NC(=O)Cc3c(F)cccc3Cl)sc2C1 (centres undefined) | 59.4% (active)
6 | Brc1ccc(Sc2ncnc3sccc23)cc1 | 19.4%
7 | Cc1nc(-n2nc(-c3cccs3)cc2N)[nH]c(=O)c1C | 92.4% (active)
8 | O=C1N(c2ccc3c(c2)OCO3)C(c2ccc3c(c2)OCO3)C1(F)F (centres undefined) | 102% (active)
9 | COCCCNc1ccc2c(-c3ccccc3F)noc2n1 | 76.1% (active)
10 | O=S(=O)(CCCOc1ccc2c(c1)OCO2)NC1CCCCC1 | 99.2% (active)
11 | Cn1c(=NN=Cc2ccc(OC(F)F)cc2)sc2ccccc21 | -24.6%
12 | O=c1[nH]c2c(Br)c(Br)c(Cl)cc2o1 | inactive
13 | N#CC(C#N)=NNc1ccc2c(c1)OCCO2 | 70.3% (active)
14 | CNC(C)c1ccc(Sc2ccc(C(C)C)cc2)c(F)c1 (centres undefined) | 67% (active)
15 | Cc1c(C(=O)N2CCC(C(N)=O)CC2)nnn1-c1nc(-c2ccccc2)cs1 | 20.4%
16 | Oc1cccc(OCc2cccc(C(F)(F)F)c2)c1 | 89.2% (active)
17 | O=C(c1cc2cc(Cl)ccc2o1)N1CCN(S(=O)(=O)c2ccccc2Cl)CC1 | 42.3%
18 | Cc1cnn(C2CN(c3ccc(S(=O)(=O)C(F)(F)F)cc3)C2)c1 | 84.2% (active)
19 | CNC(=O)c1ccc(OCc2cccc(F)c2)cc1 | 78.6% (active)
20 | Cc1ccc(-n2ncc3c(C)nn(Cc4ccccc4F)c(=O)c32)c(C)c1 | 37.1%
21 | Clc1ccc2c(Oc3ccc(Br)cc3)ccnc2c1 | 58% (active)
22 | O=C(c1ccc(Cl)cc1)C1CCCN(Cc2cccc3cnccc23)C1 (centres undefined) | -4.04%
23 | S=c1[nH]nc(-c2ccc(Br)cc2)o1 | 80.5% (active)
24 | CCC1c2ccsc2CCN1CC(=O)Nc1ccccc1C#N (centres undefined) | 39.9%
25 | C(=Cc1ccccc1)C=NNc1nn[nH]n1 | 86.6% (active)
26 | O=C(NS(=O)(=O)c1ccc(Cl)cc1F)c1cccc2cn[nH]c12 | 22.9%

Row | SMILES | inhibition
27 | N#Cc1ccc(C2C=C(c3ccc(Br)cc3)Nc3nc(C(F)(F)F)nn32)cc1 (centres undefined) | 90.9% (active)
28 | CCSc1ncc(CN2CCN(c3nc4ccccc4o3)CC2)cn1 | 95.3% (active)
29 | CCOC(=O)C1(CCCc2ccccc2)CCN(C(=O)CC2=CCCCC2)CC1 | 16.7%
30 | CCOC(=O)CNc1c(-c2ccccc2Cl)nc2ccc(Br)cn12 | 88.4% (active)
31 | CCOc1ccc(N2C(=O)C3N=NN(Cc4cc(C)ccc4C)C3C2=O)cc1 (centres undefined) | 61.5% (active)
32 | COC(C)c1ccc(-c2ccc(NC(=O)CN)c(F)c2)cc1 (centres undefined) | 70.7% (active)
33 | COC(=O)c1sc2c(c1N)CCC(C(C)(C)C)C2 (centres undefined) | 29.1%
34 | Cc1cccc(OCCC(=O)Nc2ccc3c(c2)oc(=O)n3C)c1C | 15.8%
35 | Cc1cc(Cl)ccc1C(=O)C1CCCN(Cc2ccc(C#CCCO)cc2)C1 (centres undefined) | 77.5% (active)
36 | O=c1[nH]c(CN2CCCC2c2cccs2)nc2scc(-c3ccco3)c12 (centres undefined) | 85% (active)
37 | CCNC(=S)NN=Cc1ccco1 | 1.13%
38 | Cc1cc(C(=O)Nc2ccc3c(c2)OC2(CCCC2)O3)c(C)o1 | 56% (active)
39 | COc1cc(/C=C/CN2CCCC(C(=O)Nc3ccc(-c4ccco4)cc3)C2)ccc1O (centres undefined) | 45.7%
40 | O=C(CCS(=O)(=O)c1ccccc1F)Nc1ccc(I)cc1 | 80.2% (active)
41 | C(=NNc1ccccc1)c1cnn(-c2ccccc2)c1 | 94.4% (active)
42 | CCCCCCC(=O)NN=Cc1ccc([N+](=O)[O-])cc1 | 77.5% (active)
43 | COCCNc1ncnc2c1c(-c1ccccc1)cn2-c1ccc(C)cc1 | 100% (active)
44 | CN=c1scc(-c2ccc(F)cc2)n1N=Cc1cccc(Br)c1 | 70.2% (active)
45 | O=C(Cc1ccc2c(c1)CCC2)NCCc1ccc2c(c1)OCCO2 | 37.8%
46 | c1ccc(N2CCCC2)c(CNc2nc3ccccc3o2)c1 | 34.1%
47 | CCOc1ccc2nc(NC(=O)c3ccc(C)o3)sc2c1 | 25.2%
48 | CN(CC1=CC[C@H]2C[C@@H]1C2(C)C)Cc1nnc(-c2ccccc2)o1 | 39%
49 | CC(C)(C)c1ccc(C=NOCc2ccc([N+](=O)[O-])cc2)cc1 | -20.2%
50 | O=C(O)c1sc2cc(Cl)ccc2c1Cl | 87.1% (active)
51 | CC12CCC(O)CC1=CCC1C2CCC2(C)C(O)C(=Cc3ccc([N+](=O)[O-])cc3)CC12 (centres undefined) | -53.2%
52 | CS(=O)(=O)CCC(=O)Nc1cccc(-n2cccc2)c1 | 81.7% (active)

Row | SMILES | inhibition
53 | CC(NC(=O)c1cc(Cl)ccc1NS(C)(=O)=O)c1ccc2c(c1)OCO2 (centres undefined) | 7.73%
54 | COCCCC1CCN(Cc2nc(Cc3ccccc3Cl)no2)CC1 | 29.1%
55 | C=CCNC(=S)NN=C1CCCCc2ccccc21 | -17.9%
56 | Cc1ccn(CC(=O)N2CCC(C(=O)Nc3ccc(Oc4ccccc4F)cc3)CC2)n1 | 19.3%
57 | N=C1SCC(=O)N1c1ncc(Cc2ccccc2)s1 | 102% (active)
58 | CC(NC(=O)c1cnsn1)c1cccc(Cl)c1 (centres undefined) | 42.3%
59 | COC(=O)c1ccc(NC(=O)c2ccc(Br)o2)cc1 | 83.8% (active)
60 | C=CCOc1ccc(/C=N\O)cc1Cl | 86.2% (active)
61 | CC(C)(C)OC(=O)Nc1ccc(Nc2cc(-c3ccc(F)c(F)c3)ncn2)cc1 | 16.4%
62 | Nc1ncc(Cc2ccc(F)c(Cl)c2)s1 | -17.6%
63 | Cn1cc(Br)cc1C(=O)Nc1cc2c(cc1Cl)OCO2 | 88.7% (active)
64 | O=C(CSC1=NS(=O)(=O)c2ccccc2N1)Nc1ccccc1 | 31.9%
65 | O=C(O)c1csc(-c2ccc(Cl)cc2Cl)n1 | 39.2%
66 | O=C(CSC1=NCCS1)N1c2ccccc2Sc2ccccc21 | 27.6%
67 | Cc1cc(Br)c(NC(=O)CN(C)Cc2nc3ccccc3s2)c(Br)c1 | 84.4% (active)
68 | Cc1csc(CCNC(=O)C2CC2c2ccc(Cl)cc2)n1 (centres undefined) | 79.1% (active)
69 | CN(CCCCCCCCCCN(C)C(=O)Oc1cccc([N+](C)(C)C)c1)C(=O)Oc1cccc([N+](C)(C)C)c1 | 49.3%
70 | Cc1c2ccccc2[nH]c2c1oc1cc(=O)ccc12 | 97.4% (active)
71 | OCC1(CCOc2ccccc2)CCN(Cc2cc3ccccc3o2)CC1 | 28.8%
72 | C(=Nn1c(-c2ccccc2)csc1=NC1CCCCC1)c1ccccn1 | -31.1%
73 | COc1cccc(-c2ccccc2NC(=O)C2CCN(Cc3cc4ccccc4[nH]3)CC2)c1 | 17.3%
74 | Cc1cc(C(C)(C)C)cc(C)c1CCN1CN(CCO)c2nc3ccccc3n2C1 | 66.6% (active)
75 | Cc1ccc(OCC2CN(C(=O)COc3ccc(F)cc3)CCO2)cc1 (centres undefined) | 82.5% (active)
76 | O=C(NCC(F)(F)F)c1cccc(Oc2ccccc2)c1 | 74.4% (active)
77 | OCC1(Cc2ccccc2F)CCCN(c2noc(-c3ccccc3)n2)C1 (centres undefined) | 17.3%
78 | COc1cc(C=Cc2ccc3ccccc3n2)cc(Cl)c1OC | 26.8%

Row | SMILES | inhibition
79 | Nc1ccc(Cl)c(Cl)c1 | 85.7% (active)
80 | O=C(CN(C1CCCCC1)C1CC1)Nc1ccc(Cl)cn1 | 37.5%
81 | O=S(=O)(Nc1ccc(SC(F)F)cc1)c1ccc(F)c(F)c1 | 96.8% (active)
82 | COc1ccccc1NC(=O)c1ccc2noc(-c3ccccc3)c2c1 | 42.1%
83 | c1ccc2sc(Sc3ncnc4sccc34)nc2c1 | 59.5% (active)
84 | N#Cc1ccc(NC(=O)Nc2ccccc2Br)c2n[nH]nc12 | 64.4% (active)
85 | CC(C)CSc1n[nH]c(=S)s1 | 100% (active)
86 | Cc1ccc(Cn2c(C)c(C(=O)Nc3ccc(C)cc3)sc2=O)cc1 | -16.4%
87 | CCCCNC(=O)c1ccc(C)c(OCC)c1 | -17.8%
88 | Cc1cc(NC(=O)c2ccccc2)n(-c2nc3c(c(=O)[nH]2)CCC3)n1 | -26.4%
89 | O=[N+]([O-])c1ccc(C=NNc2ccnc3cc(Cl)ccc23)o1 | 99.4% (active)
90 | O=c1c2cc(O)ccc2oc2ccc(O)cc12 | 87.5% (active)
91 | O=C(NCc1ccco1)C1Cc2cc(Cl)ccc2O1 (centres undefined) | 22%
92 | CC1Sc2ccc(C(=O)N(C)Cc3cccc(Cl)c3)cc2NC1=O (centres undefined) | 30.6%
93 | CN1CCC(=C2c3ccccc3Sc3ccccc32)CC1 | 60.1% (active)
94 | O=C(Cn1cnc([N+](=O)[O-])n1)Nc1cc(Oc2cccc(Cl)c2)cc([N+](=O)[O-])c1 | -2.49%
95 | CCCc1ccc(C(O)c2ncc(-c3ccccc3)[nH]2)cc1 (centres undefined) | 36.8%
96 | Clc1ccc(-c2csc(-c3cnccn3)n2)s1 | 17.5%
97 | CC1CCCN(Cc2csc(NC(=O)c3cccc(I)c3)n2)C1 (centres undefined) | 50.6% (active)
98 | COc1ccc(/C=C2\C=C(c3ccccc3)N(c3ccc4ccccc4c3)C2=O)cc1 | 74.9% (active)
99 | CCCCc1noc(CNc2cc(C(=O)NCC(F)(F)F)ccc2C)n1 | 46.7%
100 | CN(C)C(=O)c1csc(-c2csc(NCC3CCC3)n2)c1 | 38.9%
101 | CCCCc1ccc(-c2csc(NC(=O)OC)c2C(N)=O)cc1 | 2.76%
102 | CC(=O)N(C)c1ccc(NC(C)c2ccc(F)c(F)c2)cc1 (centres undefined) | 20%
103 | CSc1nc(N2CCCC2)c2cnn(CCNC(=O)c3cccs3)c2n1 | 9.6%
104 | CCOC(=O)c1nn(-c2ccc(OCC)cc2)c2nnc(Cc3cccnc3)c(=O)n12 | -11.2%
